These results are taken from PubChem BioAssay (Tox21).

Values without a mark were called inactive. Calls come from the whole dose curve; as a rule, active = well fitted curve in the direction sought with a large enough effect in the repeat runs; inconclusive = weak or mixed curves; inactive = no such curve, though single readings can be large; an effect the other way counts as inactive or inconclusive. Records with an inconclusive call do not appear.
% is set by controls: 0 for no effect and ±100 for the full control effect.
Note: nearly all actives have a fitted effect of over 50% in size.

The first assay is described as follows: qHTS RealTime-Glo MT Cell Viability Assay in HEK293 cells - 32 hour (AID 1224868). Note: top concentration of the series differs between compounds. As to conditions: RealTime-Glo luminescence; series mostly up to 76.8 µM; activity change, negative = cytotoxic: at the top concentration. The gist of the method: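 Luminescence generated by NanoLuc from substrate produced by living HEK293 cells served as the viability signal. Each value reflects the reading at its stated time point during continuous 40 h compound exposure at 37 C.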
For orientation: In qHTS, concentration-response curves come from the screen itself.
With `CC1=CC(=O)CCC1`, the “activity change, negative = cytotoxic” value is 0.84%.
As to `NC(CS)C(=O)O` (stereo unspecified), the “activity change, negative = cytotoxic” value was 4.87% [at 35.3 µM].
Take `CCc1cc(S(=O)(=O)O)c2cc(C(C)C)cccc1-2`: the “activity change, negative = cytotoxic” value was 0.937% [at 35.3 µM].
With `CCCCCCCCN(C)CCCCCCCC`, the “activity change, negative = cytotoxic” value was 3.6%.
On to `CC(C)c1ccc2oc3nc(N)c(C(=O)O)cc3c(=O)c2c1`, for which the “activity change, negative = cytotoxic” value was 15.8% [at 35.3 µM].
On to `CN(C)CCn1nnnc1SCC1=C(C(=O)O)N2C(=O)[C@@H](NC(=O)Cc3csc(N)n3)[C@H]2SC1`, for which the “activity change, negative = cytotoxic” value was 7.82% [at 35.3 µM].
As for `NS(=O)(=O)c1cc2c(cc1C(F)(F)F)NC(Cc1ccccc1)NS2(=O)=O` (stereo unspecified), the “activity change, negative = cytotoxic” value was -8.63% [at 35.3 µM].
Still for that read-out and setting: the figure for `COc1ccc(NC(C)=O)cc1` is -5.44%; for `Cc1c(F)cc2c(=O)c(C(=O)O)cn3c2c1CCC3C` (stereo unspecified) it is -1.96% [at 35.3 µM].
As for `CCCCCCC(CCCCCCCCCCC(=O)OCC(COC(C)=O)OC(C)=O)OC(C)=O` (stereo unspecified), the “activity change, negative = cytotoxic” value is 12.2% [at 35.3 µM].
Still for that read-out and setting: the figure for `C=C(C)C(=O)OCCCCCCCCCCCCCCCCCC` is 4.26% [at 15.8 µM]; for `Nc1cc(N)cc(C(=O)O)c1` it is 9.49%.
For the compound `CC(C)CCCC(C)NCCC(C)C` (stereo unspecified), the “activity change, negative = cytotoxic” value is 0.101% [at 35.3 µM].
Still for that read-out and setting: the figure for `CCCCC1CCCCC(=O)O1` (stereo unspecified) is 11%; for `O=C1OC(=O)c2cc([N+](=O)[O-])ccc21` it is 13.3%.
Consider `CNc1ncnc2nc[nH]c12`, for which the “activity change, negative = cytotoxic” value was 5.17%.
Still for that read-out and setting: the result for `CCCCC=O` reads 0.643%; that for `N#CC1(O)CCCCC1`, -16.4%.
Still for that read-out and setting: the result for `COC(=O)c1ccc(C(=O)OC)c(C(=O)OC)c1` reads -0.422%.
On to `CC(C)c1cccc(O)c1`, for which the “activity change, negative = cytotoxic” value is 5.81%.
As to `Nc1nc2c(ncn2CCC(CO)CO)c(=O)[nH]1`, the “activity change, negative = cytotoxic” value is -1.07% [at 35.3 µM].
On the same count and under the same terms, the figure for `CC(C)(C)OC(=O)N1C[C@@H](F)C[C@H]1C(=O)O` is 2.49%.
With `COc1ccc(COC=O)cc1`, the “activity change, negative = cytotoxic” value is -26.7%.
In the case of `CC(C)(C)C(=O)/C=C/c1ccc(Cl)cc1`, the “activity change, negative = cytotoxic” value is 3.48%.
Regarding `Nc1ccc2cc(S(=O)(=O)O)ccc2c1`, the “activity change, negative = cytotoxic” value is -9.5%.
On to `C[C@H]1O[C@@H](n2cc(F)c(=O)[nH]c2=O)[C@H](O)[C@@H]1O`, for which the “activity change, negative = cytotoxic” value is 0.409% [at 35.3 µM].
`O=C(O)CCNC(=O)c1ccc(N=Nc2ccc(O)c(C(=O)O)c2)cc1`: the “activity change, negative = cytotoxic” value is 0.704% [at 35.3 µM].
As for `CCCC(=O)O[C@]1(C(=O)CCl)[C@@H](C)C[C@H]2[C@@H]3CCC4=CC(=O)C=C[C@]4(C)[C@@]3(F)C(=O)C[C@@]21C`, the “activity change, negative = cytotoxic” value is -19.5% [at 35.3 µM].
The same measure, in the same setting: the result for `CCN1CCN(c2cc3c(cc2F)c(=O)c(C(=O)O)cn3C2CC2)CC1` reads 4.77% [at 35.3 µM].
As to `CC1=CC(C)C(C=O)C(C)C1` (stereo unspecified), the “activity change, negative = cytotoxic” value was 1.69%.
Still for that read-out and setting: the result for `CN(C)CCOC(c1ccc(Cl)cc1)c1ccccn1` (stereo unspecified) reads 3.35% [at 35.3 µM]; that for `COc1ccc(N=[N+]([O-])c2ccc(OC)cc2)cc1`, -22.2%.
`CCCC(C)CO` (stereo unspecified): the “activity change, negative = cytotoxic” value is 7.08%.
The same measure, in the same setting: the result for `CC(C)COC(=O)C(C)C` reads 5.48%.

A further assay is described as follows: A CellTox Green Cytotoxicity Assay to monitor cytotoxicity in HEK293 cells - 0 hour (AID 1224869). As to conditions: CellTox Green fluorescence; series mostly up to 76.8 µM; cytotoxicity: at the top concentration. Put shortly: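 Fluorescence from a DNA-binding dye excluded by viable cells was measured repeatedly in the same HEK293 wells (600 cells/well) during continuous compound exposure at 37 C. Each assay gives one read point: 0, 8, 16, 24, 32 or 40 h.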
With `CC1=CC(=O)CCC1`, the “cytotoxicity” value was 0.659%.
The same measure, in the same setting: the figure for `NC(CS)C(=O)O` (stereo unspecified) is -10.5% [at 35.3 µM]; for `CCc1cc(S(=O)(=O)O)c2cc(C(C)C)cccc1-2` it is -4.46% [at 35.3 µM]; for `CCCCCCCCN(C)CCCCCCCC` it is -2.82%.
Take `CCCOc1ccccc1-c1nc2n[nH]nc2c(=O)[nH]1`: the “cytotoxicity” value was -12.1% [at 35.3 µM].
The same measure, in the same setting: the result for `CC(C)c1ccc2oc3nc(N)c(C(=O)O)cc3c(=O)c2c1` reads 0.805% [at 35.3 µM]; that for `CN(C)CCn1nnnc1SCC1=C(C(=O)O)N2C(=O)[C@@H](NC(=O)Cc3csc(N)n3)[C@H]2SC1`, -0.673% [at 35.3 µM].
The same measure, in the same setting: the result for `NS(=O)(=O)c1cc2c(cc1C(F)(F)F)NC(Cc1ccccc1)NS2(=O)=O` (stereo unspecified) reads -16.7% [at 35.3 µM]; that for `COc1ccc(NC(C)=O)cc1`, 0.181%.
The same measure, in the same setting: the figure for `Cc1c(F)cc2c(=O)c(C(=O)O)cn3c2c1CCC3C` (stereo unspecified) is -2.05% [at 35.3 µM]; for `CCCCCCC(CCCCCCCCCCC(=O)OCC(COC(C)=O)OC(C)=O)OC(C)=O` (stereo unspecified) it is -3.42% [at 35.3 µM].
On to `CCN(CC)S(=O)(=O)c1ccc(C(=O)O)cc1`, for which the “cytotoxicity” value is -0.335% [at 35.3 µM].
Same read-out and setting: the figure for `Nc1cc(N)cc(C(=O)O)c1` is -3.86%; for `CC(C)CCCC(C)NCCC(C)C` (stereo unspecified) it is -1.34% [at 35.3 µM]; for `O=C1OC(=O)c2cc([N+](=O)[O-])ccc21` it is -6.28%.
The same measure, in the same setting: the result for `CNc1ncnc2nc[nH]c12` reads -8.3%; that for `CCCCC=O`, -5.26%.
Take `N#CC1(O)CCCCC1`: the “cytotoxicity” value was 3.26%.
As for `COC(=O)c1ccc(C(=O)OC)c(C(=O)OC)c1`, the “cytotoxicity” value is -1.38%.
Consider `Nc1nc2c(ncn2CCC(CO)CO)c(=O)[nH]1`, for which the “cytotoxicity” value was -8.71% [at 35.3 µM].
Consider `CC(C)(C)OC(=O)N1C[C@@H](F)C[C@H]1C(=O)O`, for which the “cytotoxicity” value was 1.27%.
The same measure, in the same setting: the figure for `COc1ccc(COC=O)cc1` is 1.78%.
Still for that read-out and setting: the figure for `CC(C)(C)C(=O)/C=C/c1ccc(Cl)cc1` is 1.01%.
On to `Nc1ccc2cc(S(=O)(=O)O)ccc2c1`, for which the “cytotoxicity” value is -2.87%.
For the compound `O=C(O)CCNC(=O)c1ccc(N=Nc2ccc(O)c(C(=O)O)c2)cc1`, the “cytotoxicity” value is -11.1% [at 35.3 µM].
Take `CCCC(=O)O[C@]1(C(=O)CCl)[C@@H](C)C[C@H]2[C@@H]3CCC4=CC(=O)C=C[C@]4(C)[C@@]3(F)C(=O)C[C@@]21C`: the “cytotoxicity” value is -5.74% [at 35.3 µM].
The same measure, in the same setting: the figure for `CCN1CCN(c2cc3c(cc2F)c(=O)c(C(=O)O)cn3C2CC2)CC1` is 2.72% [at 35.3 µM].
With `CC1(C)SC(C)(C)SC(C)(C)S1`, the “cytotoxicity” value is 12.3%.
On to `CC1=CC(C)C(C=O)C(C)C1` (stereo unspecified), for which the “cytotoxicity” value is 5.29%.
With `CN(C)CCOC(c1ccc(Cl)cc1)c1ccccn1` (stereo unspecified), the “cytotoxicity” value is -7.78% [at 35.3 µM].
On to `CCCC(C)CO` (stereo unspecified), for which the “cytotoxicity” value was -1.67%.
In the case of `CC(C)COC(=O)C(C)C`, the “cytotoxicity” value was -2.27%.
